Mtb FBA inh: Mtb FBA enzyme inhibitors, primary screen, biochemical, fluorescence, strain H37Rv; Fructose-bisphosphate aldolase (Mycobacterium tuberculosis (strain ATCC 25618 / H37Rv)), …; purified M. tuberculosis FBA, fluorescence read-out; inhibition, % at 1 µM; hit rate 2.3% among 360,000; AID 588726, 2011;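 note: 0% = vehicle and 100% = reference inhibitor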
Target sequence (P9WQA3 whole entry, looked up): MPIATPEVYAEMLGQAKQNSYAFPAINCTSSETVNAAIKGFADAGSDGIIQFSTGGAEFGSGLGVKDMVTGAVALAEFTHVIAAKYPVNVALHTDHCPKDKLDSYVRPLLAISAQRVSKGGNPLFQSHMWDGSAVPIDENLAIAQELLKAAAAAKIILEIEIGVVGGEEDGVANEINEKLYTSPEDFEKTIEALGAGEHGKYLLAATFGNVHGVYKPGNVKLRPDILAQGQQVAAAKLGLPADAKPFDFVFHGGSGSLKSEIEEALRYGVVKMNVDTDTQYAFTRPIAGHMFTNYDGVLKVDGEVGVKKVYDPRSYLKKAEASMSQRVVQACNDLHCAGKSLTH
GDH-TPI counter-1: GDH-TPI coupling enzyme inhibitors, primary screen, artefact control for M. tuberculosis FBA inhibitor project, biochemical, absorbance, full deck. hit rate 1.2% among 360,000. GDH-TPI coupled enzyme counterscreen, NADH absorbance. inhibition, % at 4.8 µM; in the data active = inhibition above about 30%;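 note: 0% = DMSO wells and 100% = wells lacking the enzyme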
Mtb hypoxia rep: PubChem AID 1159583 | fluorescence inhibition, % (test concentration not listed) | M. tuberculosis hypoxia-regulated fluorescent reporter, fluorescence | hit rate 0.1% among 300,000; in the data active = fluorescence inhibition mostly above about 23%, no sharp cut-off; inactive = mostly below about 17%
VHR inh abs: VHR1 phosphatase inhibitors, primary screen, biochemical, absorbance, uHTS; hit rate 0.52% among 290,000; recombinant VHR phosphatase, pNPP absorbance; AID 1654, 2009; inhibition, % at 13.3 µM; in the data active = inhibition above about 50%
Mtb bLac sens: beta-lactam sensitization of Mtb H37Rv, H37Rv; M. tuberculosis H37Rv growth with meropenem, percent inhibition; inhibition, % at 25 µM; hit rate 0.27% among 330,000; AID 434955, 2010; call rule not given here;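 note: growth measured after seven days incubation then overnight dye step; 0% = bacteria only wells and 100% = bacteria with antibiotic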
Mtb FBA inh conf: M. tuberculosis aldolase blockers, biochemical, fluorescence, strain H37Rv, confirmation; shares compounds with Mtb FBA inh; purified M. tuberculosis FBA, fluorescence read-out; inhibition, % at 1 µM; hit rate 78% among 5,600;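 note: 0% = vehicle wells and 100% = reference inhibitor wells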
GDH-TPI counter-2: GDH-TPI coupling enzyme inhibitors, artefact control for M. tuberculosis FBA inhibitor project, biochemical, fluorescence, high throughput. shares compounds with Mtb FBA inh. GDH-TPI coupled enzyme counterscreen. hit rate 81% among 5,600. inhibition, % at 1 µM; in the data active = inhibition above about 10%
Starred values were filed as active, the others as inactive. The list is not random: actives were taken first. Their share in the collection is about 3.6%. Cut-off read from the data, not from the text of the source, unless noted: active = inhibition above about 27%; inactive = the rest.

Results for O=C(Cc1ccc(Cl)cc1)Nc1ccc2c(c1)C(=O)NC2=O ?
Mtb FBA inh: 60*; GDH-TPI counter-1: 5; Mtb hypoxia rep: -3; VHR inh abs: 11; Mtb bLac sens: 4; Mtb FBA inh conf: 51*; GDH-TPI counter-2: 35*

How did Cc1ccc(NCc2ccc(Cl)nc2)c(NCc2ccc(Cl)nc2)c1 do in these assays?
Mtb FBA inh: 28*; GDH-TPI counter-1: 4; Mtb hypoxia rep: -4; VHR inh abs: 11; Mtb bLac sens: -7; Mtb FBA inh conf: -5; GDH-TPI counter-2: -6

What do the screens show for `Cc1c(N=C2SCC(=O)N2N=Cc2ccccc2)c(=O)n(-c2ccccc2)n1C`?
Mtb hypoxia rep: 2

Results for COc1cccc(/C=C/C(=O)OC(C)C(=O)Nc2c(C)n(C)n(-c3ccccc3)c2=O)c1 (stereo not given) ?
Mtb FBA inh: 29*; GDH-TPI counter-1: 4; Mtb hypoxia rep: -5; VHR inh abs: 8; Mtb bLac sens: -2; Mtb FBA inh conf: 122*; GDH-TPI counter-2: 101*

Results for Cc1ccc(S(=O)(=O)Nc2cccc(C(=O)NCc3ccc(S(N)(=O)=O)cc3)c2)cc1 ?
Mtb FBA inh: 27*; GDH-TPI counter-1: 5; Mtb hypoxia rep: 5; VHR inh abs: 5; Mtb bLac sens: 6; Mtb FBA inh conf: 156*; GDH-TPI counter-2: 128*

How did COc1ccc(OC2C=CC(c3ccccc3)OC2CON=CCC2C=CC(OC(C)=O)C(COC(C)=O)O2)cc1 (stereo not given) do in these assays?
Mtb hypoxia rep: -1

Results for Cc1nnsc1C(=O)NN=Cc1c(F)cccc1Cl ?
Mtb hypoxia rep: 12

What do the screens show for `Cc1cc(N2CCOCC2)nc2ccc(NC(=O)CCC(=O)N3CCCC(C)C3)cc12` (stereo not given)?
Mtb FBA inh: 54*; GDH-TPI counter-1: 15; Mtb hypoxia rep: 0; VHR inh abs: 15; Mtb bLac sens: 2; Mtb FBA inh conf: 114*; GDH-TPI counter-2: 84*

Results for O=C(C(=Cc1ccccc1)c1ccccc1)N1CCCCC1 ?
Mtb hypoxia rep: 14

Results for CCOC(=O)c1nn(-c2ccc3c(c2)OCCO3)cc1O ?
Mtb FBA inh: 31*; GDH-TPI counter-1: 4; Mtb hypoxia rep: 13; VHR inh abs: 13; Mtb bLac sens: 84; Mtb FBA inh conf: 93*; GDH-TPI counter-2: 65*

Results for CCCCCn1c(N)c(C#N)c2nc3ccccc3nc21 ?
Mtb FBA inh: 111*; GDH-TPI counter-1: 21; Mtb hypoxia rep: 11; VHR inh abs: 23; Mtb bLac sens: 0; Mtb FBA inh conf: -3; GDH-TPI counter-2: -5

How did Cc1ccccc1NC(=O)NNC(=O)c1ccc2ccccc2c1O do in these assays?
Mtb FBA inh: 31*; GDH-TPI counter-1: 13; Mtb hypoxia rep: 0; VHR inh abs: 28; Mtb bLac sens: -14; Mtb FBA inh conf: 55*; GDH-TPI counter-2: 36*

Results for CCOC(=O)C=c1sc(=C(C#N)C(N)=O)n(-c2ccccc2)c1=O ?
Mtb hypoxia rep: 10

What do the screens show for `Cc1ccc(C2=CC(=O)CC(c3ccc4c(c3)OCO4)C2)cc1` (stereo not given)?
Mtb hypoxia rep: 6

Results for c1cnc2cc(-c3ccsc3)ncc2c1 ?
Mtb FBA inh: 29*; GDH-TPI counter-1: 15; Mtb hypoxia rep: 9; Mtb bLac sens: -4; Mtb FBA inh conf: 8; GDH-TPI counter-2: 5

How did Cc1cc(OCC(=O)N[C@@H](Cc2c[nH]c3ccccc23)C(=O)O)c2c(C)c(C)c(=O)oc2c1 do in these assays?
Mtb FBA inh: 2; GDH-TPI counter-1: 10; VHR inh abs: 17; Mtb bLac sens: 0

What do the screens show for `CC(=O)Nc1ncnc2c1c(-c1ccc(Cl)cc1)nn2C(C)(C)C`?
Mtb FBA inh: 50*; GDH-TPI counter-1: -8; Mtb hypoxia rep: 9; VHR inh abs: 1; Mtb bLac sens: 5; Mtb FBA inh conf: 81*; GDH-TPI counter-2: 75*

What do the screens show for `CCOC(=O)C1=C(C)n2c(sc(=Cc3cccc([N+](=O)[O-])c3)c2=O)=NC1c1ccc(O)c(OC)c1` (stereo not given)?
Mtb hypoxia rep: -2

Screens from PubChem.
